Records with an inconclusive call do not appear. Activity calls are given as the source filed them. The call rests on the fitted dose curve; in most records, active means well fitted cell-killing curve with a large enough effect; inconclusive means small, poorly fitted or top-dose-only effect; inactive means flat fitted curve, though single readings scatter.

In PubChem BioAssay (NCATS) one finds Potency data, which are given here for 17 compounds.

A short description of test [1]: Cell Viability - LYMP2-023 (AID 975). Further: nearly all actives have a fitted effect of over 55% in size. The method, boiled down: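 CellTiter-Glo luminescence after 30 min at room temperature; decrease in intracellular ATP reflects toxicity. Cells: human lymphoblastoid line, 2500/well, 24 hr compound exposure at 37 C. AC50 fitted to standard Hill equation from concentration-response.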
Test [2] is described as follows: Cell Viability - LYMP2-025 (AID 976). The method, boiled down:
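CellTiter-Glo luminescence (cellular ATP) after 24 h compound exposure at 37 C; LYMP2-025 human lymphoblastoid cells, 2500/well, complete medium. Tetraoctylammonium bromide positive control. AC50 by Hill equation fit of qHTS concentration-response.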

A short description of test [3]: Cell Viability - LYMP2-007 (AID 979).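 Further: cells exposed to compound for 24 h before reading; nearly all actives have a fitted effect of over 60% in size.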 In outline: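 qHTS cytotoxicity: 2500 cells/well, 5 hr 37 C settle, compound 24 hr 37 C, CellTiter-Glo 30 min RT, luminescence. Decrease in ATP = toxicity. AC50 by standard Hill equation; tetraoctylammonium bromide positive control.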
Test [4] is described as follows: Cell Viability - LYMP2-010 (AID 981). Further: nearly all actives have a fitted effect of over 55% in size. In outline: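 qHTS cytotoxicity, 1536-well: 2500 cells/well, 5 hr settle, 24 hr compound at 37 C, CellTiter-Glo 30 min RT, luminescence read. Decrease in ATP = toxicity; AC50 via standard Hill equation. Positive control tetraoctylammonium bromide.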
Test [5] in a line: Cell Viability - LYMP2-002 (AID 977). In outline: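 Human lymphoblastoid cells (2500/well) in complete medium were preincubated 5 hr at 37 C, then exposed to compounds for 24 hr at 37 C. Intracellular ATP was read by CellTiter-Glo luminescence; AC50 came from Hill-equation concentration-response fits.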
Test [6] can be described thus: Cell Viability - LYMP2-017 (AID 972). Further: nearly all actives have a fitted effect of over 55% in size. In outline: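 Luminescent ATP read-out (CellTiter-Glo, 30 min RT) reports viable cell number. Cells: human lymphoblastoid line, 2500 per well, 5 hr preincubation, 24 hr compound exposure at 37 C. AC50 is derived from qHTS concentration-response data using the standard Hill model.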
Test [7] is described as follows: Cell Viability - LYMP2-019 (AID 973). Further: nearly all actives have a fitted effect of over 55% in size. In outline:
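qHTS, 1536-well; 2500 cells/well; 5 hr pre-incubation, 24 hr compound exposure, 37 C; CellTiter-Glo added, 30 min RT; luminescence read; AC50 via standard Hill equation.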

Test [8] is described as follows: Cell Viability - LYMP2-021 (AID 974). In outline: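 ATP luminescence (CellTiter-Glo, 30 min RT) after 24 h compound exposure at 37 C; 2500 human lymphoblastoid cells/well, 5 h settle beforehand. Cytotoxicity = concentration-dependent ATP drop, AC50 by Hill fit.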
Test [9] can be described thus: Cell Viability - LYMP2-006 (AID 978). Further: nearly all actives have a fitted effect of over 60% in size. The method, boiled down:
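In this cytotoxicity screen, the human lymphoblastoid line grew in complete medium with test compounds for 24 hr at 37 C. Cellular ATP served as the viability signal.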

Test [10] can be described thus: Cell Viability - LYMP2-008 (AID 980). Further: nearly all actives have a fitted effect of over 60% in size. The method, boiled down:
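Luminescent ATP read-out (CellTiter-Glo, 30 min RT) after 24 hr compound exposure at 37 C of human lymphoblastoid cells in complete medium. Decrease in ATP taken as cytotoxicity; AC50 derived by standard Hill fit of qHTS concentration-response data.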
Potency means the concentration at half of the fitted maximal effect.

As to `N=C(N)c1ccc(OCCCCCOc2ccc(C(=N)N)cc2)cc1`, the Potency result in test [1] and in test [2] was “inactive” in each case. The Potency in [3] and in [4] was 39.8 µM (active) in each case.

Take `COc1ccc2cc3[n+](cc2c1OC)CCc1cc2c(cc1-3)OCO2`: the Potency result in [1], in test [2] and in test [5] was “inactive” each time.

In the case of `O=C(N[C@H](CO)[C@H](O)c1ccc([N+](=O)[O-])cc1)C(Cl)Cl`, the Potency entry in [6], in test [7], in [8], in test [1], in test [2] and in [5] was “inactive” throughout. Moreover, the Potency entry in test [9], in [3], in [10] and in test [4] was “inactive” in each case.

Turning to `NNC(=O)c1ccncc1`, the Potency entry in test [6], in test [7], in test [8], in [1], in test [2] and in test [5] was “inactive” each time. Further, the Potency result in test [9], in test [3], in test [10] and in test [4] was “inactive” throughout.

For `CN(C)c1ccc(C(=C2C=CC(=[N+](C)C)C=C2)c2ccc(N(C)C)cc2)cc1`, the Potency in test [6] is 3.98 µM (active); in test [7], 3.16 µM (active); in test [8] it was 2.51 µM (active); in test [1], 3.16 µM (active); in test [2] it was 6.31 µM (active); in test [5] it was 2.51 µM (active). In addition, the Potency in test [9] was 3.16 µM (active); in test [3], 2.51 µM (active); in test [10], 2 µM (active); in test [4], 1.26 µM (active).

Take `CC1=NN(c2ccccc2)C(=O)C1`: the Potency result in test [6], in test [7], in [8], in [1], in test [2] and in [5] was “inactive” throughout. In addition, the Potency result in [9], in test [3], in [10] and in test [4] was “inactive” in each case.

Consider `Cc1nnc(NS(=O)(=O)c2ccc(N)cc2)s1`, for which the Potency result in [6], in test [7], in test [8], in test [1], in [2] and in test [5] was “inactive” in each case. In addition, the Potency entry in [9], in [3], in [10] and in test [4] was “inactive” throughout.

As for `Cc1noc(NS(=O)(=O)c2ccc(N)cc2)c1C`, the Potency entry in test [6], in test [7], in test [8], in test [1], in test [2] and in [5] was “inactive” each time. Further, the Potency result in test [9], in test [3], in test [10] and in test [4] was “inactive” throughout.

Regarding `CC(=O)[C@H]1CC[C@H]2[C@@H]3CCC4=CC(=O)CC[C@]4(C)[C@H]3CC[C@]12C`, in [9], the Potency result is “inactive”.

In the case of `Cc1ncc([N+](=O)[O-])n1CCO`, the Potency entry in test [6], in test [7], in test [8], in test [1], in test [2] and in [5] was “inactive” throughout. For the same compound, the Potency result in test [9], in test [3], in test [10] and in [4] was “inactive” in each case.

Regarding `NC(N)=NC(N)=NCCc1ccccc1`, the Potency result in test [6], in test [8], in test [1], in [2], in test [5] and in [9] was “inactive” each time. Also, the Potency entry in test [3], in test [10] and in test [4] was “inactive” each time.

Take `C[C@]12C=CC(=O)C=C1CC[C@@H]1[C@@H]2C(=O)C[C@@]2(C)[C@H]1CC[C@]2(O)C(=O)CO`: the Potency result in test [6], in [7], in test [8], in test [1], in test [2] and in test [5] was “inactive” in each case. Further, the Potency entry in test [9], in test [3], in [10] and in test [4] was “inactive” in each case.

In the case of `Cc1cc(NS(=O)(=O)c2ccc(N)cc2)no1`, the Potency entry in test [6], in test [7], in [8], in [1], in [2] and in test [5] was “inactive” each time. The Potency result in test [9], in test [3], in test [10] and in test [4] was “inactive” throughout.

Regarding `CCc1cc(C(N)=S)ccn1`, the Potency result in [6], in test [7], in [8], in test [1], in test [2] and in [5] was “inactive” in each case. Also, the Potency result in [9], in [3], in test [10] and in [4] was “inactive” in each case.

Regarding `CC[C@H](C)C(=O)O[C@H]1C[C@@H](C)C=C2C=C[C@H](C)[C@H](CC[C@@H]3C[C@@H](O)CC(=O)O3)[C@H]21`, the Potency entry in test [6], in test [7], in test [8], in test [1], in test [2] and in test [5] was “inactive” in each case. Also, the Potency result in test [3] and in test [10] was “inactive” throughout.

Regarding `Cc1ccnc2c1NC(=O)c1cccnc1N2C1CC1`, the Potency entry in test [6], in [7], in [8], in test [1], in test [2] and in test [5] was “inactive” each time. Also, the Potency entry in test [9], in [3], in test [10] and in test [4] was “inactive” throughout.

As to `O=C(O)c1cc(=O)[nH]c(=O)[nH]1`, the Potency result in [6], in test [7], in [8], in test [1], in [2] and in test [5] was “inactive” throughout. Besides, the Potency result in test [9], in [3], in test [10] and in [4] was “inactive” in each case.
